The list is not random: actives were taken first. Their share in the collection is about 13%.
FMDV antiviral = foot and mouth disease virus antiviral activity | FMDV antiviral cell-based qHTS | Potency, µM (series often up to 57.9 µM), most hits filed as inhibitors | actives 1.2% (n = 410,000) | AID 1159524; calls by dose curve; tested in HEK293T cells; also: read-out not given here; nearly all actives have a fitted effect of over 45% in size
Cycloheximide cs = affects cycloheximide protein synthesis inhibition readout, counter-screen; actives 12% (n = 300,000); cell reporter, cycloheximide protein synthesis inhibition counterscreen; max response, %; in the data active = max response mostly above about 13%, no sharp cut-off; inactive = mostly below about 14%; also: read at 38.3 µM for the half of the compounds with a filed dose
MARV entry inh = blocks Marburg virus binding to or entry into cells; Marburg virus pseudotyped entry inhibition, cell reporter; Potency, µM (series often up to 37.8 µM), usual class: inhibitors; actives 1.8% (n = 300,000); calls by dose curve; tested in HEK293 cells
Shiga toxin inh = Shiga toxin inhibition; Vero cells, Shiga toxin protein synthesis inhibition reporter; inhibition, % at 38.7 µM; actives 9.2% (n = 290,000); AID 2315; in the data active = inhibition mostly above about 28%, no sharp cut-off; inactive = mostly below about 43%
LASV entry inh = inhibitors of Lassa virus binding or cell entry. Lassa virus pseudotype entry inhibition, cell reporter. Potency, µM (series often up to 37.9 µM), usual class: inhibitors. actives 1.2% (n = 300,000); calls by dose curve; tested in HEK293 cells; also: nearly all actives have a fitted effect of over 50% in size
HCV inh = blocks hepatitis C virus; actives 3.4% (n = 340,000); Potency, µM (series often up to 41.8 µM), hits mostly inhibitors; Huh7.5.1 HCVcc-Cre infection, luciferase reporter, 44 h; active = well fitted inhibition curve with a large enough effect; inconclusive = small, poorly fitted or top-dose-only effect, or another doubt; inactive = no such curve, though single readings can be large or run the other way
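A cell-based infection assay in which seeded cells (1,000 per well) receive test compound after 4 h, are inoculated with HCVcc-Cre at approximately 0.5 moi, and are incubated 44 h before luminescence detection.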
Each line names hits and unclear results; the compound was inactive in the other large screens.

O=C(CSCCO)Nc1ccc(C2CCCCC2)cc1	Cycloheximide cs 48, Shiga toxin inh 97
CCOc1ccc(-c2cc3nc(C4CCN(C(=O)OC(C)(C)C)CC4)c(C(=O)O)cn3n2)cc1	FMDV antiviral inconclusive, Cycloheximide cs 23.9
CCCNC(=O)C(Cc1cccc(Br)c1)NC(=O)c1ccc(C#N)cc1 (centres undefined)	HCV inh inconclusive (no result: Cycloheximide cs, MARV entry inh, Shiga toxin inh, LASV entry inh)
CCCc1cc(C(=O)NC2CCCCC2)no1	Cycloheximide cs 62, Shiga toxin inh 61 (no result: MARV entry inh, LASV entry inh)
Cc1cc(C)n(C(=O)Cn2nc(C(F)F)cc2C)n1	LASV entry inh inconclusive
COc1cccc(CNC(=O)c2oc3ccc4c(c3c2C)C(=O)CC(C)(C)O4)c1OC	none (no result: Cycloheximide cs, Shiga toxin inh, LASV entry inh, HCV inh)
CCOC(=O)c1cc(-c2cccs2)nc2c1c(C)nn2-c1ccccn1	MARV entry inh inconclusive, HCV inh 10µM
Cc1cc(O)c(C)c(O)c1/C=N/NC(=O)c1cccnc1	MARV entry inh 10µM, LASV entry inh inconclusive, HCV inh 13µM
Cc1ccc(-n2ncc3c(N4CCN(c5ccccc5)CC4)ncnc32)c(C)c1	FMDV antiviral 3.2µM, Cycloheximide cs 24, LASV entry inh inconclusive, HCV inh 4.5µM
Cc1ccc2c3c([nH]c2c1C)-c1nonc1CC3	Cycloheximide cs 20, Shiga toxin inh 44, HCV inh inconclusive
Cc1nnsc1C(=O)Nc1ccc(S(=O)(=O)N2CCCCC2C)cc1 (centres undefined)	HCV inh inconclusive
Cc1nn(C)cc1C(=O)NNC(=S)Nc1ccccc1	Cycloheximide cs 17.3, MARV entry inh inconclusive, LASV entry inh inconclusive
CCOc1ccc(N(C(C)C(=O)Nc2cc(Cl)ccc2OC)S(C)(=O)=O)cc1 (centres undefined)	MARV entry inh inconclusive, LASV entry inh inconclusive (no result: Cycloheximide cs, Shiga toxin inh, HCV inh)
Oc1ccc(/C(Cc2ccc3ccccc3n2)=N\Nc2ccccc2)c(O)c1	Cycloheximide cs 34, MARV entry inh inconclusive, Shiga toxin inh 69, LASV entry inh inconclusive, HCV inh inconclusive
OCc1ccc(-c2nn(Cc3ccccc3)c3ccccc23)o1	MARV entry inh 2.6µM, LASV entry inh 2.9µM, HCV inh inconclusive (no result: Cycloheximide cs, Shiga toxin inh)
CCCC(=O)Nc1c(-c2ccccc2Cl)c(=O)c2ccccc2n1C	none (no result: MARV entry inh, LASV entry inh)
Cc1ccc(C)c(S(=O)(=O)N2CCN(CC(=O)NC(=O)NCc3ccccc3)CC2)c1	FMDV antiviral inconclusive, MARV entry inh inconclusive, LASV entry inh 26µM
COC(=O)C1CC2=C(CCCC2=O)NC1=O (centres undefined)	none (no result: Cycloheximide cs, MARV entry inh, Shiga toxin inh, LASV entry inh)
Cc1ccc(CCC(=O)Nc2ccc(Br)cc2)o1	Cycloheximide cs 18 (no result: MARV entry inh, LASV entry inh)
NC(=O)c1c(NC(=O)c2ccncc2)sc2c1CCCC2	Cycloheximide cs 22.2, Shiga toxin inh 94.6, HCV inh 12.6µM (no result: MARV entry inh, LASV entry inh)
O=C(Nc1ccc(N2CCOCC2)c(Cl)c1)c1cccc(F)c1	Cycloheximide cs 44, Shiga toxin inh 119, LASV entry inh inconclusive, HCV inh inconclusive
Cn1nccc1C(=O)N/N=C/c1c(O)ccc2ccccc12	Cycloheximide cs 28, Shiga toxin inh 47, HCV inh 0.89µM (no result: MARV entry inh, LASV entry inh)
Cc1ccc(Nc2c(-c3ccc(N4CCOCC4)cc3)nc3cnccn23)cc1	Cycloheximide cs 7.8, LASV entry inh inconclusive
COc1ccc(-n2c(=O)c3c4c(sc3n(CC(=O)NCC3CCCO3)c2=O)CN(C(C)=O)CC4)cc1OC (centres undefined)	none (no result: Cycloheximide cs, MARV entry inh, Shiga toxin inh, LASV entry inh, HCV inh)
CCOc1ccc(CN(C)C(=O)CNC(=O)c2ccc3ccccc3c2)cc1OC	FMDV antiviral inconclusive, MARV entry inh inconclusive, HCV inh inconclusive
Cc1cc2nc(-c3ccccn3)c(-c3ccccn3)nc2cc1C	Cycloheximide cs 17.6 (no result: FMDV antiviral, MARV entry inh, LASV entry inh, HCV inh)
CCCc1nnc(NC(=O)C(=O)NCCN(C)C)s1	none
COC(=O)c1c(OCc2ccccn2)cc(=O)n2c1CCN(C(=O)c1n[nH]c3c1CCCC3)CC2	none (no result: Cycloheximide cs, MARV entry inh, Shiga toxin inh, LASV entry inh, HCV inh)
COc1ccc(CCNC(=O)c2cc(=O)c3cc(C)c(C)cc3o2)cc1OC	LASV entry inh inconclusive (no result: Cycloheximide cs, Shiga toxin inh, HCV inh)
Cc1ccnc(SCC(=O)c2cccs2)n1	Cycloheximide cs 38.0, MARV entry inh inconclusive, Shiga toxin inh 83.7, LASV entry inh inconclusive
COC(=O)c1cnc(Oc2ccc(NC(=O)NC(=O)c3c(OC)cccc3OC)cc2)cc1C(F)(F)F	MARV entry inh 1.6µM, LASV entry inh inconclusive
CC(C)c1ccc(CN(C(=O)c2cc3ccccc3oc2=O)C2CCS(=O)(=O)C2)cc1 (centres undefined)	none
